Bioassay records (PubChem)
FLuc counter – firefly luciferase modulation, counter-screen for miR-21 project. P08659. purified FLuc, Km substrates, luminescence inhibition. Potency, µM (top dose mostly 57.5 µM), for inactives: top-dose activity change, negative = inhibition, most hits filed as inhibitors. 6.9% of 360,000 active. AID 588342;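 also: plate controls were vehicle for no effect and reference inhibitor for full effect; nearly all actives have a fitted effect of over 55% in size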
Target sequence (P08659 whole entry, looked up): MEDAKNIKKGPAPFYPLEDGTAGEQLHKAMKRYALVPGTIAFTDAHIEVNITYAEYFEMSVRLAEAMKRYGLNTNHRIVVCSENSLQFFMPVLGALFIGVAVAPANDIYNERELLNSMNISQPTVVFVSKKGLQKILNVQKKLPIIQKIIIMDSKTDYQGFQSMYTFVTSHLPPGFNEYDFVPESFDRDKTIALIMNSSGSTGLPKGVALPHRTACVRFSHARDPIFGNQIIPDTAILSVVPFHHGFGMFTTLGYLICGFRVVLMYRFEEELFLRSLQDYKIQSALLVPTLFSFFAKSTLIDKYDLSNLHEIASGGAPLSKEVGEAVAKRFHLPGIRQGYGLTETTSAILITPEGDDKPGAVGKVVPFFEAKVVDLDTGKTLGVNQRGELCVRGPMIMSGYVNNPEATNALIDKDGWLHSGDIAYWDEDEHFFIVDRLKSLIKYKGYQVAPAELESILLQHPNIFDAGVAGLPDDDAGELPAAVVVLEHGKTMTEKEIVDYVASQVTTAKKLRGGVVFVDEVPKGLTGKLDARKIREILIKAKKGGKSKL
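Biochemical qHTS of compounds, final roughly 60 µM downward over six points, against 10 nM purified firefly luciferase using Km concentrations of substrates (10 uM D-luciferin, 10 uM ATP) in Tris acetate pH 7.5 buffer; luminescence output.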
NPC1 prom act – NPC1 promoter activation; Huh7 NPC1 promoter luciferase reporter, 24 h; Potency, µM (titrated, usually from 9.22 µM), for the others: at the top dose activation, usual class: activators; 2.4% of 320,000 active; also: % of control where 0% means no effect; nearly all actives have a fitted effect of over 60% in size
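NPC1 promoter–luciferase Huh7 cells; 24 h compound; luminescence.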
SMN2 splice enh – SMN2 splice variant enhancement. HEK293 SMN2-luciferase splicing reporter, luminescence, 30-36 h. Potency, µM (top dose mostly 46.1 µM), for the others: top-dose activity change, positive = activation, hits mostly activators. 2.8% of 210,000 active; also: % of control where 0% means no effect; nearly all actives have a fitted effect of over 55% in size
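HEK293 cells carry an SMN2 […]–luciferase reporter in which exon 7 inclusion puts luciferase in frame. Cells were plated 10-12 h before compound addition, then incubated 30-36 h at 37C. ONE-Glo luminescence was read; sodium butyrate at 4.5 mM final served as control.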
ELG1 genotoxic – genotoxicity induction in ELG1-luciferase HEK293T cells | HEK293T ELG1-luciferase reporter, luminescence, 16 h | Potency, µM (top dose mostly 46 µM), without a hit: top-dose activity change, positive = activation, actives largely listed as activators | 1.3% of 330,000 active; also: % of control where 0% means no effect; nearly all actives have a fitted effect of over 60% in size
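DMSO vehicle served as control against compound-treated ELG1-luciferase HEK293T cells; exposure lasted 16 hr at 37 °C and 5% CO2, followed by ONE-Glo luminescence detection after 30 min.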
Rab9 promoter act – Rab9 promoter activation; Potency, µM (series often up to 9.22 µM), for the others: top-dose activation, negative = inhibition, most hits filed as activators; 2.8% of 320,000 active; Huh7 Rab9 promoter-luciferase reporter, luminescence, 24 h; AID 485297; also: % of control where 0% means no effect; nearly all actives have a fitted effect of over 60% in size
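Cell-based reporter: Huh7 stable for Rab9 promoter-driven luciferase, plated in reduced-serum medium with 10% FBS at 1500 cells/well, compound-treated 24 h at 37 °C, luminescence read after 10 min reagent.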
KinaseGlo FLuc – counter-screen: inhibitors of Kinase-Glo firefly luciferase; Kinase-Glo luciferase, ATP luminescence, 8 min; Potency, µM (top dose mostly 38.3 µM), without a hit: at the top dose activity change, negative = inhibition, actives largely listed as inhibitors; 0.28% of 200,000 active; AID 1379; also: % is scaled to controls: 0 for no effect and ±100 for the full control effect; nearly all actives have a fitted effect of over 60% in size
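Inhibition of Kinase-Glo luciferase light generation was assessed at 10 uM ATP in pH 7.2 imidazole buffer, with luminescence measured after eight minutes at ambient temperature.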
Numbers without * were called inactive; ? = inconclusive; . = no result shown; [ ] = remark or other dose. This is a sample that favours compounds with a hit; in the whole collection about 7.4% have one here. Calls follow the shape of the dose curve; as a rule, active = well fitted curve in the direction sought with a large enough effect; inconclusive = small, poorly fitted or top-dose-only effect, or another doubt; inactive = no such curve, though single readings can be large; an effect the other way counts as inactive or inconclusive. Potency is read from the fitted curve at half-maximal effect.

SMILES | FLuc counter | NPC1 prom act | SMN2 splice enh | ELG1 genotoxic | Rab9 promoter act | KinaseGlo FLuc
COc1ccccc1NC(=O)c1ccc(-c2ccc(Br)cc2)o1 | 8.5µM* | -19% | 3% | 20% | -11% | 18%
COc1ccc(C(=O)Nc2ccnn2C2CCN(C(=O)c3cc(C)on3)CC2)cc1 | -16% | -4% | . | 11% | 5% | .
CS(=O)(=O)c1ccc2nc(NC(=O)Oc3ccccc3)sc2c1 | ? | 2% | 9% | 4% | -4% | -6%
C/C(=N\NC(=O)c1cc(Br)ccc1O)c1cccs1 | 11µM* | 2µM* | 18µM* | ? | 3.5µM* | -7%
CCCNc1ncnc2nc[nH]c12 | -1% | -8% | -19% | -10% | -7% | 3%
COc1ccccc1CNc1ccc(-c2nc(C)no2)cc1[N+](=O)[O-] | 13µM* | . | . | . | . | .
Cc1ccccc1-c1nnc(SCC(=O)Nc2cccnc2Cl)o1 | . | . | . | 2.1µM* | . | .
NC(=Nc1ccc(Br)cc1)c1ccccc1 | ? | 24% | . | ? | 20% | .
COc1ccc(C(=O)CSc2ccc(-c3ccccc3)nn2)cc1 | -16% | 0% | 11% | -1% | -5% | 6%
O=C(NNC(=O)c1cc2ccccc2cc1O)NC1CCCCC1 | -3% | 9% | . | 3% | 16% | .
Fc1ccc(N=C2NN=C(c3cc(F)ccc3F)CS2)cc1 | 24µM* | 11% | 22µM* | -3% | ? | -1%
O=C(CN1C(=O)c2ccccc2S1(=O)=O)c1ccc(O)c(O)c1 | -3% | 18% | . | 7% | ? | .
Cc1ccc(C(=O)Oc2ccc(-c3nccc(-c4ccccn4)n3)cc2)cc1 | 5% | ? | ? | 10µM* | 17% | -1%
COc1ccc(CCNC(=O)c2ccc3ccccc3n2)cc1 | ? | 6% | . | 18µM* | 22% | .
O=C(Nc1ccc(-c2nc3ccccc3o2)cc1)c1ccc2c(c1)OCO2 | 5% | . | -4% | . | . | -7%
COc1cccc(OCc2cc(/C=N/Nc3ccc(C(=O)O)cc3)ccc2OC)c1 | 6.7µM* | 18% | . | 4.6µM* | ? | .
O=C(Nc1ccc2oc(-c3ccncc3)nc2c1)c1ccccc1Cl | ? | . | 0% | . | . | .
O=C(COc1ccc(Cl)cc1)Nc1ccc2[nH]ncc2c1 | -16% | 3% | . | -3% | -1% | .
C/C(=N\Nc1ccccn1)c1ccc(C(C)C)cc1 | 9.5µM* | ? | ? | 13% | ? | 0%
Cc1cc(NC(=O)Cc2cc(F)cc(F)c2)no1 | 0% | -1% | . | -8% | 3% | .
O=c1[nH]c(SCc2nc3c(cnn3-c3ccccc3)c(=O)[nH]2)nc2ccccc12 | ? | ? | 18µM* | 8% | 2µM* | -1%
O=c1oc(CCCO)cc2ccc(C#Cc3ccsc3)cc12 | ? | ? | . | 12% | -9% | .
Cc1ccc(Nc2nnc(-c3ccccc3N)o2)cc1C | 2.7µM* | 3.5µM* | . | ? | 3.5µM* | .
COc1ccc(N=C(C)C2=C(O)c3ccccc3C2=O)cc1 | 0.95µM* | 0.71µM* | 5µM* | 2.6µM* | 0.45µM* | -9%
Cc1nc(N2CCOCC2)c2nc(-c3ccccc3)n(CCCN3CCOCC3)c2n1 | . | . | ? | . | . | -1%
SMILES | FLuc counter | NPC1 prom act | SMN2 splice enh | ELG1 genotoxic | Rab9 promoter act | KinaseGlo FLuc
COc1ccc(C2(C)NC(=O)N(CC(=O)NC3CC3)C2=O)cc1 (centres undefined) | . | . | . | 1% | . | .
Cc1cccc(/C(N)=N/OC(=O)Cc2ccccc2)c1 | 15µM* | 14% | 11% | ? | 20% | -3%
COc1cc(NC(=O)c2ccccc2Cl)ccc1NC(=O)c1ccco1 | 11µM* | 2.5µM* | 22µM* | ? | 2.8µM* | -8%
O=C(N/N=C/c1ccc(Cl)cc1Cl)c1n[nH]c2c1CCCC2 | ? | 0% | 14µM* | ? | 14% | -1%
CC(Cc1cccnc1)NC(=O)c1cc(COc2ccc(F)cc2Cl)on1 (centres undefined) | 13µM* | -13% | . | -2% | 9% | .
COC(=O)c1cc(-c2cccc(OC)c2)on1 | 12µM* | -2% | -11% | 2% | -3% | -4%
O=c1oc(-c2cccs2)nc2sc3c(c12)CCCCC3 | 1.2µM* | ? | 16µM* | 1% | ? | -7%
CSc1ccccc1NC(=S)NCc1ccc(Cl)cc1 | ? | 2% | . | 17% | 9% | .
Cn1cc(/C=C2\SC(=O)N(c3ccccc3)C2=O)c2ccccc21 | -7% | 3.5µM* | ? | ? | 4µM* | -1%
CCN1CCN(C(=O)c2nn(C)c3c2CS(=O)(=O)c2ccccc2-3)CC1 | 1% | 1% | . | 0% | -7% | .
CC(C)CN(C(=O)c1cc2ccccc2o1)c1c(N)n(CC(C)C)c(=O)[nH]c1=O | 0% | -6% | . | -8% | -2% | .
CC1(C)OC(=CC=Nc2ccc(Cl)cc2)OC1(C)C | -18% | 0% | . | -13% | -1% | .
CCOc1ccc(NC(=O)c2cccc3c2C(=O)N(CCOC)C3)cc1 | 6.7µM* | 7% | -8% | 15% | 21% | -3%
Cc1noc(N)c1C(=O)Nc1ccc(C(C)(C)C)cc1 | 3.4µM* | 2.5µM* | ? | ? | 3.2µM* | -26%
COCC(C)n1c(C)cc(C(=O)COC(=O)c2oc3ccccc3c2C)c1C (centres undefined) | ? | 14% | -29% | -10% | 3% | -4%
CN(C)c1ccc(NC(=O)Cn2c(SCc3ccccc3F)nc3cccnc32)cc1 | 0% | . | . | . | . | .
O=c1cc(/C=C/c2ccccc2)oc2ccccc12 | 6µM* | ? | 11µM* | 2.6µM* | 2.2µM* | -1%
CCCCOc1ccc(-c2nnn(CCC(=O)N3CCOCC3)n2)cc1 | 12µM* | ? | -20% | ? | ? | -2%
O=c1c2ccccc2nc(-c2ccc(Br)cc2)n1Cc1ccccc1 | -1% | 2% | -9% | -9% | 0% | -1%
Cc1cccc(C(=O)Nc2cccc(-c3ccc4nncn4n3)c2)c1 | -14% | -2% | -21% | -2% | 13% | -1%
O=C(Nc1nccs1)c1ccc(N2CCOCC2)c([N+](=O)[O-])c1 | 12µM* | 1.8µM* | . | ? | 2.2µM* | .
CC(C)c1nnc(NC(=O)c2ccc3ccccc3c2)s1 | 2.1µM* | 1µM* | . | ? | 1µM* | .
COc1ccccc1NC(=O)c1ccc(-c2ccccc2[N+](=O)[O-])o1 | 11µM* | ? | 8% | -14% | ? | -1%
